In the library only some 0.45% were active in any assay of this set; here they are far more common.
Tb PGK inh = inhibitors of T. brucei phosphoglycerate kinase | P07378 | PGK/GAPDH coupled, Kinase-Glo luminescence, 60 min | Potency, µM (highest dose often 57.5 µM), inactives show at the highest dose activity change, negative = inhibition, actives largely listed as inhibitors | 0.043% of 380,000 active; note: nearly all actives have a fitted effect of over 60% in size
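Luminescent ATP detection (Kinase-Glo Plus) follows a 60-minute room-temperature incubation, with wells lacking PGK as controls. Buffer: 100 mM TEA (pH 7.6), 5 mM MgCl2, 0.01% Tween-20. Coupling enzyme GAPDH (100 nM final) supplies unstable 1,3-BPG in-well.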
BCR signal inh = chronic active BCR signaling inhibition; ABC-DLBCL IkBa-CBG/CBR reporter, luminescence ratio, 4 h; Potency, µM (top dose mostly 46.1 µM), for inactives: at the top dose activity change, negative = inhibition, usual class: inhibitors; 0.05% of 340,000 active; AID 493014; active = well fitted inhibition curve with a large enough effect in the signal ratio, with a control signal flat, not every such curve was filed as active; inconclusive = small, poorly fitted or top-dose-only effect, or effect the other way, or a change in a side signal; the % refers to the signal ratio;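 note: plate controls were basal doxycycline-induced cells for no effect and cells given 10 µM MG132 for full effect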
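Compounds up to 46 uM were incubated four hours with TMD8 cells whose green CBG68 luciferase is fused to IkappaBalpha; red CBR luminescence normalised the signal, and concentration-effect curves were fitted to fusion, red and ratio data.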
FEN1 inh = human FEN1 inhibition; P39748; Recombinant FEN1 flap cleavage, fluorescence, 15 min; Potency, µM (titrated, usually from 114 µM), for the others: at the highest dose activity change, negative = inhibition, usual class: inhibitors; 0.35% of 390,000 active; note: nearly all actives have a fitted effect of over 65% in size
Target sequence (P39748 whole entry, looked up): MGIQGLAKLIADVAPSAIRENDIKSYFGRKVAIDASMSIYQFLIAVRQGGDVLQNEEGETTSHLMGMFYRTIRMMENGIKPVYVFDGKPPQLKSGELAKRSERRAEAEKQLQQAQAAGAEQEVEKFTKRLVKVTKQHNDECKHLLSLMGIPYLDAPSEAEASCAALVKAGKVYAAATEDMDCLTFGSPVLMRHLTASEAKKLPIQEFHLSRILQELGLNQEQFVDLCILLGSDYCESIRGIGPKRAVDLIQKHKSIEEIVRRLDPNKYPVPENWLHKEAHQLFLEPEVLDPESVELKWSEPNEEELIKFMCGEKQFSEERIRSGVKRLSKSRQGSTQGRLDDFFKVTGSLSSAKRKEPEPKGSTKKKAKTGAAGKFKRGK
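Reaction started by adding substrate (50 nM final) to 10 nM enzyme after 15 min room-temperature compound preincubation. Reads at 0 and 15 min, with data normalized and fitted to a four-parameter Hill equation.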
Pin1 inhibitor = blocks the human prolyl isomerase Pin1 | Pin1 FP peptide displacement, HiFluor488, 10 min | Potency, µM (highest dose often 115 µM), without a hit: at the top dose activity, negative = inhibition, hits mostly inhibitors | 0.009% of 390,000 active | AID 504891 | Q13526; active = well fitted inhibition curve with a large enough effect in the polarisation, with a control signal flat, not every such curve was filed as active; inconclusive = small, poorly fitted or top-dose-only effect, or effect the other way, or a change in a side signal; inactive = no such curve, though single readings can be large or run the other way; the % refers to the polarisation
B2AR arrestin = beta2AR (human) beta-arrestin recruitment activity. P07550. beta-arrestin recruitment to beta2AR, cell-based reporter. Potency, µM (doses to about 46.1 µM), for the others: at the highest dose activation, most hits filed as activators. 0.02% of 330,000 active;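 note: 0% = DMSO controls and full agonism = EC100 isoproterenol or metaproterenol; nearly all actives have a fitted effect of over 65% in size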
Apoferritin bind = candidate novel general anesthetic via apoferritin binding; 0.074% of 350,000 active; AID 485281; P02791; Potency, µM (top dose mostly 77.5 µM), for the others: at the top dose activity change, negative = displacement, usual class: inhibitors; apoferritin/1-aminoanthracene competitive binding, fluorescence; note: nearly all actives have a fitted effect of over 20% in size
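Read-out: endpoint 1-AMA fluorescence, excitation 380 nm and emission 535 nm, after compounds sit 10 min at room temperature with 10 uM horse-spleen apoferritin in 50% saturated 1-AMA/PBS. Values come from four-parameter Hill fits.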
An asterisk follows results filed as active; i = inactive; ? = inconclusive; . = no result shown. Unless noted, calls come from the whole dose curve; as a rule, active = well fitted curve in the direction sought with a large enough effect; inconclusive = small, poorly fitted or top-dose-only effect, or another doubt; inactive = no such curve, though single readings can be large; an effect the other way counts as inactive or inconclusive. Unless noted, % is set by controls: 0 for no effect and ±100 for the full control effect; potency is the fitted concentration of half-maximal effect.

SMILES	Tb PGK inh	BCR signal inh	FEN1 inh	Pin1 inhibitor	B2AR arrestin	Apoferritin bind
NC(=S)n1[nH]c(-c2ccc([N+](=O)[O-])cc2)c(N=Nc2cccc(Cl)c2)c1=O	?	?	50µM*	.	0%	-10%
CCN(CC)CCn1c2ccccc2c2nc3ccccc3nc21	-6%	?	25µM*	-1%	0%	-7%
Cc1c2cc[n+](CCN3CCCCC3)cc2c(C)c2c1[nH]c1ccc(O)cc12	i	.	13µM*	44%	.	.
COc1ccc2occ(C(=O)c3cccs3)c2c1	-4%	?	-23%	-19%	0%	25µM*
COc1cc(CNCc2ccccn2)ccc1OCc1ccc(Cl)c(Cl)c1	0%	-1%	-23%	-2%	0%	?
Nc1nc(-c2ccccc2)c(N=Nc2ccc(Cl)cc2)s1	-3%	?	1%	14%	-1%	-9%
COc1ccccc1NC(=O)C(OC(=O)CNC(=O)c1ccccc1)c1ccccc1 (stereo not given)	.	.	.	5%	.	.
Cc1nc(Nc2nc(-c3ccccc3)cc(=O)[nH]2)nc2ccccc12	-4%	.	25µM*	30%	.	.
Cc1cc2c(s1)c1cnn(Cc3ccc(C(=O)O)cc3)c(=O)c1n2C	.	.	.	-4%	.	.
O=Cc1cccn1Cc1ccc(Cl)cc1Cl	-9%	11%	-17%	2%	0%	14µM*
O=C1/C(=C/c2ccco2)SC(=S)N1c1cccnc1	?	0%	28µM*	.	0%	-9%
O=C1c2ccccc2C(=O)N1/N=C/c1ccc(O)c(O)c1O	-15%	?	11µM*	.	-1%	-11%
COc1ccc(C2Nc3ccccc3C(=O)N2Cc2ccccc2)cc1COc1ccccc1OC (stereo not given)	.	.	.	8%	.	.
COc1ccc(C(=O)O/N=C(\N)c2ccccn2)cc1	11µM*	?	0%	-2%	0%	-2%
N#Cc1c(SCC(=O)Nc2nc3ccccc3s2)sc2c(O)cc(=O)[nH]c12	-27%	?	18µM*	?	0%	.
O=C(COC(=O)c1ccc(Br)o1)Nc1ncc([N+](=O)[O-])s1	-15%	?	?	-6%	0%	.
Cc1cc(N2C(=O)c3ccccc3C2=O)no1	.	.	.	3%	.	.
Cc1cc(NC(=O)Cn2nnc3sc4c(c3c2=O)CCCC4)no1	4%	-1%	-4%	9%	0%	?
O=Cc1ccc2oc3nc4n(c(=O)c3c(=O)c2c1)CCCS4	?	16%	50µM*	?	0%	-23%
O=C(O)c1cc(O)c(O)c(O)c1	.	.	.	.	.	-11%
Cc1ccc(C(=O)O/N=C(\N)c2ccccn2)c(C)c1	16µM*	?	0%	-3%	-1%	-13%
C=CCN=c1scc(-c2ccco2)n1/N=C/c1ccc(O)c(O)c1O	-4%	-1%	?	?	0%	-3%
NS(=O)(=O)c1cccnc1Nc1ccc(Cl)c(Cl)c1	-9%	?	-17%	0%	0%	8.9µM*
Cc1cc2c(s1)c1cnn(Cc3cccc4cccnc34)c(=O)c1n2C	.	.	.	3%	.	.
O/N=C1/CC/C(=N\O)c2nn(-c3ccccc3)nc21	-6%	5.8µM*	6%	7%	0%	-4%
O=C1Nc2ccccc2C1=Nc1ccc(S(=O)(=O)Nc2nccs2)cc1	?	?	50µM*	.	-1%	-1%
NNC(=O)c1cccn(Cc2ccc(Cl)cc2Cl)c1=O	5%	-10%	12%	-1%	0%	2%
Cc1ccccc1NC(=O)CN1C(=O)S/C(=C\c2cccn2-c2cccc(C(=O)O)c2)C1=O	-28%	13%	?	.	0%	-8%
